Source: PubChem BioAssay (NCATS)
Results filed as inconclusive are left out. A call without a number means that no potency is given here. Values without a mark were called inactive. Calls of active or inactive are those of the source. The call rests on the fitted dose curve; in most records, active means well fitted inhibition curve with a large enough effect; inconclusive means small, poorly fitted or top-dose-only effect, or effect the other way; inactive means flat fitted curve, though single readings scatter.

Assay: qHTS for Inhibitors of Plasmodium falciparum (CP250) proliferation (AID 504320)
How it was run: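 Erythrocytes infected with P. falciparum line (0.3% parasitemia, 2.5% hematocrit final) incubated with compounds 72 h at 37 °C, 5% CO2; SYBR Green lysis buffer added, fluorescence read next day. Normalized to 0.29 uM artemisinin and DMSO.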

Compound: COC(=O)c1ccccc1S(=O)(=O)N1CCc2nc(-c3ccc(OC)cc3C)c3c(c2C1)CO[C@@H](c1ccccc1)C3
- Potency: inactive
